Reference: PubChem BioAssay (NCATS)
Inconclusive results are not listed. Calls of active or inactive are those of the source. Unless noted, calls follow the shape of the dose curve; as a rule, active = well fitted curve in the direction sought with a large enough effect; inconclusive = small, poorly fitted or top-dose-only effect, or another doubt; inactive = no such curve, though single readings can be large; an effect the other way counts as inactive or inconclusive.

Experiments:
[1] = target: Lysosomal acid glucosylceramidase (Homo sapiens) (UniProt P04062); experiment: Glucocerebrosidase-p2 (AID 348; in the data active = potency below about 10 µM; also: potency is read from the fitted curve at half-maximal effect); details: purified GBA, blue fluorogenic substrate, 40 min
Lysosomal acid glucosylceramidase (Homo sapiens), sequence (P04062 whole entry, looked up): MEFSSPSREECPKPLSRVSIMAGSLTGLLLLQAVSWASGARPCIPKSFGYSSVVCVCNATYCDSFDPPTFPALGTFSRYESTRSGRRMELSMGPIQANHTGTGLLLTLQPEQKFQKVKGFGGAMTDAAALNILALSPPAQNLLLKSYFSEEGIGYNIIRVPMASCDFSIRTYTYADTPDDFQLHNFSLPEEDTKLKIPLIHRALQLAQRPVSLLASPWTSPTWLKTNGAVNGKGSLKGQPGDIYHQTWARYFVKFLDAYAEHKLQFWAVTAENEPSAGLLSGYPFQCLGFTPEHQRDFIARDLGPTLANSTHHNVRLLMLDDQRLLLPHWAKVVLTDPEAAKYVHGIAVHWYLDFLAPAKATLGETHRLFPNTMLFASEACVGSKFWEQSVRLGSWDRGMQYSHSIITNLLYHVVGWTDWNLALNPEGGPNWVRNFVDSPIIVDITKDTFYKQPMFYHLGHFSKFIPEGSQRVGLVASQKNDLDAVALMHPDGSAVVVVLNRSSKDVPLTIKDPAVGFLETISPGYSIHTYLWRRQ
Outline: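 Compounds titrated from 0.6 nM upwards against 0.2 nM enzyme in pH 5.9 citric acid/KH2PO4, taurocholate, tween-20; blue fluorogenic substrate 80 uM, 40 min room temperature, stopped and read Ex 365/Em 440 for AC50.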

[2] = AP1 Signaling Pathway (AID 357; active = well fitted curve in either direction with a large enough effect, not every such curve was filed as active;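 also: ME-180 reporter cells stimulated with EGF at its EC50 level; % is scaled to controls: 0 for no effect and ±100 for the full control effect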); details: ME-180 AP-1-bla reporter, EGF-induced, beta-lactamase ratio, 5 h; at 7.69 µM (top of the series) unless noted
Outline: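 Modulation of EGF-driven AP-1 transcription was assessed with a beta-lactamase reporter in ME-180 cells. Compound and EC50 EGF were co-incubated 5 hours at 37 °C before 2.5-hour CCF4 loading at room temperature and dual-emission reading.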

[3] = target: Cytochrome P450 1A2 (Homo sapiens) (UniProt P05177); experiment: p450-cyp1a2 (AID 410; calls by dose curve; also: potency is read from the fitted curve at half-maximal effect); details: recombinant CYP1A2, luciferin-ME demethylation, luminescence; series mostly up to 57 µM
Cytochrome P450 1A2 (Homo sapiens), sequence (P05177 whole entry, looked up): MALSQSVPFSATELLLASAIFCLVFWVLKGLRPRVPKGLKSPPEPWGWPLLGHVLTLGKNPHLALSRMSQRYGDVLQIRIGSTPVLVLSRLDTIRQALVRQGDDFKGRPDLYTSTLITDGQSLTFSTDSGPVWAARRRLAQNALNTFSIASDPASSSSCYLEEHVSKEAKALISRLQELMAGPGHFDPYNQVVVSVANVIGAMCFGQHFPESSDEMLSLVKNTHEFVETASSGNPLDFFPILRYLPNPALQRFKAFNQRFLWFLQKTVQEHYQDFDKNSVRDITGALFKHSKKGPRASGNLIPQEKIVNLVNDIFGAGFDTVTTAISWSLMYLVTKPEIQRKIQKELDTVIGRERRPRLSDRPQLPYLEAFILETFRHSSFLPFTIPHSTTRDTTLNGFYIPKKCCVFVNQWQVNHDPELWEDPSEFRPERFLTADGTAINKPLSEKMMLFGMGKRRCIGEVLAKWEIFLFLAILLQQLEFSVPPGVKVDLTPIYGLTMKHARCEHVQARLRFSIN
Outline: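 20nM CYP1A2 with 100uM Luciferin-ME (at Km) in 100mM KPO4; compound preincubated 10 min, NADPH regeneration added, 60 min at room temperature. Luciferin quantified by luminescence after detection reagent; normalized to 57 uM furafylline.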

[4] = NFAT Signaling Pathway (AID 444; active = well fitted curve in either direction with a large enough effect, not every such curve was filed as active;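 also: carbachol stimulus at about its EC50 of 1 µM final; % is scaled to controls: 0 for no effect and ±100 for the full control effect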); details: Jurkat NFAT-bla M1, carbachol, beta-lactamase ratio, 5 h; at 7.69 µM (top of the series) unless noted
Outline: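 Jurkat cells carrying an NFAT-driven β-lactamase reporter and co-transfected muscarinic M1 receptor were treated with compound plus carbachol (1 uM final, an EC50 level) for 5 h at 37 °C. CCF4 loading followed for 1 h at RT; 460/530 nm ratio gave %activity.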

[5] = Stat Signaling Pathway (AID 446; active = well fitted curve in either direction with a large enough effect, not every such curve was filed as active;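 also: ME-180 cervical cancer cells given 40 pM IL-6 alongside compound; SIE-controlled beta-lactamase reporter measured as 460/530 nm FRET emission ratio; % is scaled to controls: 0 for no effect and ±100 for the full control effect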); details: ME-180 SIE beta-lactamase reporter, IL-6 stimulated, 5 h; at 7.69 µM (top of the series) unless noted
Outline: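 Reporter line: ME-180 cervical carcinoma, SIE-beta-lactamase. Treatment: compound with 40 pM IL-6, 5 hrs, 37 C, in low-serum OPTI-MEM with 10 mM HEPES pH 7.3. Detection: 460/530 nm fluorescence.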

[6] = target: Glucocorticoid receptor (Homo sapiens) (UniProt P04150); experiment: GR-GFP Redistribution (AID 450;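 active = compounds whose dose series gives a full or clear partial fitted curve of increased nuclear translocation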; also: potency is read from the fitted curve at half-maximal effect); details: U2OS GR-GFP nuclear translocation, laser cytometry, 2 h
Glucocorticoid receptor (Homo sapiens), sequence (P04150 whole entry, looked up, the tested form may be a part): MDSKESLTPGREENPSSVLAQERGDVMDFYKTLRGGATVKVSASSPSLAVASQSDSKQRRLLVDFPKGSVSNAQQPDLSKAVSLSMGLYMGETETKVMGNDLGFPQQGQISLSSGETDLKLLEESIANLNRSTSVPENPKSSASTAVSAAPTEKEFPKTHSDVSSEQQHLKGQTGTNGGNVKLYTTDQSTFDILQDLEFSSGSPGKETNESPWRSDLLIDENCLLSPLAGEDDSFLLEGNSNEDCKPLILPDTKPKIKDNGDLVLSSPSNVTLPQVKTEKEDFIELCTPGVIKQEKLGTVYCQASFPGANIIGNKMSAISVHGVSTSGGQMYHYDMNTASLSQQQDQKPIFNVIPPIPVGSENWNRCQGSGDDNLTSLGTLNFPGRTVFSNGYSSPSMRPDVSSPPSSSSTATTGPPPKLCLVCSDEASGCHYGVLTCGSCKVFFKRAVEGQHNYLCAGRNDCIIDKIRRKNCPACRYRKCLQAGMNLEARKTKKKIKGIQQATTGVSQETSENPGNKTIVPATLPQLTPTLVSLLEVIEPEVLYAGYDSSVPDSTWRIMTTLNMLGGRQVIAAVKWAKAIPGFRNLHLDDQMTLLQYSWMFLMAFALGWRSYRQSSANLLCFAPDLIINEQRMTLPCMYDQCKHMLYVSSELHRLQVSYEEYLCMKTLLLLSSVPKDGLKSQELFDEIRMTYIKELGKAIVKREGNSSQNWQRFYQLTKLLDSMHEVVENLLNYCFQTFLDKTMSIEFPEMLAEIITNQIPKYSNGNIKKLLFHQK

[7] = target: Glucocorticoid receptor (Homo sapiens) (UniProt P04150); experiment: GR-EFC Redistribution (AID 451; calls by dose curve; also: potency is read from the fitted curve at half-maximal effect); details: CHO-K1 GR-EFC translocation, beta-gal luminescence, 2 h
Outline: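 CHO-K1 cells stably expressing nuclear-localized β-gal enzyme acceptor and GR fused C-terminally to the enzyme donor fragment; ligand-driven nuclear translocation restores β-gal by complementation. Compounds titrated up to 46 uM final, 2 h at 37 °C; luminescence read.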

[8] = target: Mitogen-activated protein kinase 10 (Mus musculus) (UniProt Q61831); experiment: JNK3 AlphaScreen Assay (AID 530; active = well fitted curve in either direction with a large enough effect, not every such curve was filed as active;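 also: kinase came from lysate of stimulated human HepG2 cells; signal reports phosphorylation of biotinylated GST-cJun 1-79 at Ser73 with 10 µM ATP; % is scaled to controls: 0 for no effect and ±100 for the full control effect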); details: JNK3 lysate, c-Jun phosphorylation; series mostly up to 57.1 µM
Outline: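 Inhibitors reduce antibody binding to phosphorylated biotin-cJun, lowering AlphaScreen luminescence. Lysates from HepG2 cells pre-activated by IL-1beta plus TNF-alpha supplied JNK3; compounds were titrated.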

[9] = target: 3',5'-cyclic-AMP phosphodiesterase 4B (Homo sapiens) (UniProt Q07343); experiment: qHTS Assay for Inhibitors of PDE-IV (AID 607; active = well fitted activation curve with a large enough effect in the main read-out, with a control signal flat, not every such curve was filed as active; also: % of control where 0% means no effect); details: HEK293 ACTOne CNG channel cells, membrane potential fluorescence; series mostly up to 22.9 µM
3',5'-cyclic-AMP phosphodiesterase 4B (Homo sapiens), sequence (Q07343 whole entry, looked up): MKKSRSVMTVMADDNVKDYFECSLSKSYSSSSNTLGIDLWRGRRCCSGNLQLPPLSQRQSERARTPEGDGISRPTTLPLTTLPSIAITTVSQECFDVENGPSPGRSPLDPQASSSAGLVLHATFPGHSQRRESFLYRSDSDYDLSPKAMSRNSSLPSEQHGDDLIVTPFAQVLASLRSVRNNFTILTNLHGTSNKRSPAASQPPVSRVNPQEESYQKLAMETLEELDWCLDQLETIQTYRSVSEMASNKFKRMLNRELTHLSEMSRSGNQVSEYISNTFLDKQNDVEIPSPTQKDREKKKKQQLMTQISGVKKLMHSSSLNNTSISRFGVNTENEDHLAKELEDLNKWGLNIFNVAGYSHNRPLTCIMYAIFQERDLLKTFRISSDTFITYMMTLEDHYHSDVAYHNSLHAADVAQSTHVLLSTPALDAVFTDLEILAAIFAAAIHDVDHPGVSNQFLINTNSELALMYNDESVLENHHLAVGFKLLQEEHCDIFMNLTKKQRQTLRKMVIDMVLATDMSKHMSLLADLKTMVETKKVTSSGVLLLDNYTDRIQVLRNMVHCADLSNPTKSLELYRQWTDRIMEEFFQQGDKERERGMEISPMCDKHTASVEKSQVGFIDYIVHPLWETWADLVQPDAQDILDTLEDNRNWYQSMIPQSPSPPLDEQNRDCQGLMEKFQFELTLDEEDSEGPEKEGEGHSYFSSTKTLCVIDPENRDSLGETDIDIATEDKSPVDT
Outline: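 Cell-based read-out of cAMP via a modified cyclic nucleotide-gated channel and membrane potential dye (535/590 nm) in HEK293 cells expressing PDE4 endogenously. Compounds tested up to 22.9 uM final; 100 uM RO 20-1724 reference.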

[10] = target: Cytochrome P450 2C9 (Homo sapiens) (UniProt P11712); experiment: qHTS Assay for Inhibitors and Substrates of Cytochrome P450 2C9 (AID 883); details: recombinant CYP2C9, luciferin-H luminescence, 60 min; series mostly up to 57.1 µM; also: nearly all actives have a fitted effect of over 60% in size; also: potency is read from the fitted curve at half-maximal effect
Cytochrome P450 2C9 (Homo sapiens), sequence (P11712 whole entry, looked up): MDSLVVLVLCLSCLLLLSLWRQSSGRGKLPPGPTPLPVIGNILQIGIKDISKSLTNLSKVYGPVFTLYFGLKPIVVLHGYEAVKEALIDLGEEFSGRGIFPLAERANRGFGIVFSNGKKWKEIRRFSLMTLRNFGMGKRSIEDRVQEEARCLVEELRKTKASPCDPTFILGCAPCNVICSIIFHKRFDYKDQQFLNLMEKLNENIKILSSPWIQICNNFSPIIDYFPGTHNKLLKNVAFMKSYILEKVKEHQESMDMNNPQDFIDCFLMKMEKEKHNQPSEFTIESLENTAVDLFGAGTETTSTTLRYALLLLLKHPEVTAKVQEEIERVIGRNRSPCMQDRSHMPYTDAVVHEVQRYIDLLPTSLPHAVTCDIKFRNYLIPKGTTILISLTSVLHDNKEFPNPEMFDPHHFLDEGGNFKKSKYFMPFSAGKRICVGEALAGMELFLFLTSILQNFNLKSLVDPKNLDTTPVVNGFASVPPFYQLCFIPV
Outline: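 Human CYP2C9 (10nM) hydroxylated Luciferin-H (100uM, at its KM) to luciferin in 25mM KPO4. Compound was preincubated 10 min at 37C, then NADPH regeneration started a 60 min reaction at 37C. Luminescence was read after detection reagent, normalized to 57uM sulphaphenazole.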

[11] = target: Cytochrome P450 3A4 (Homo sapiens) (UniProt P08684); experiment: qHTS Assay for Inhibitors and Substrates of Cytochrome P450 3A4 (AID 884); details: recombinant CYP3A4, Luciferin-PPXE luminescence; series mostly up to 57.1 µM; also: potency is read from the fitted curve at half-maximal effect; nearly all actives have a fitted effect of over 50% in size
Cytochrome P450 3A4 (Homo sapiens), sequence (P08684 whole entry, looked up): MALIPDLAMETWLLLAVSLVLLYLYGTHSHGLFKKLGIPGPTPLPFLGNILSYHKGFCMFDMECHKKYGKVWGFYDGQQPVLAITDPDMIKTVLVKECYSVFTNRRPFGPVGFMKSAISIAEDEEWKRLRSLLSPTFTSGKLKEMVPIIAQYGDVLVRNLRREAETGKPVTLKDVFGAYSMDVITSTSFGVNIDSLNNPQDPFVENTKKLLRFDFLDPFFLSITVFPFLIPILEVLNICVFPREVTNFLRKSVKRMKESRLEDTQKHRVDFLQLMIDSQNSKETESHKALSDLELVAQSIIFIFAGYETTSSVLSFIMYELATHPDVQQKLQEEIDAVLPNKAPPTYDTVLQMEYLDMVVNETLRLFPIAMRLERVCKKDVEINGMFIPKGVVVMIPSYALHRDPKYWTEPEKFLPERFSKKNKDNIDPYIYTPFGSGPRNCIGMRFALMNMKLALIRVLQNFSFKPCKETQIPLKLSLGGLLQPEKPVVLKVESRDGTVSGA
Outline: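 20 nM human CYP3A4 with 25 uM Luciferin-PPXE (at KM) in 200 mM KPO4, preincubated 10 min with compound; NADPH regeneration started a 60 min RT reaction. Luciferin detected by luminescence, normalized to 57 uM ketoconazole as full inhibition.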

[12] = target: Cytochrome P450 3A4 (Homo sapiens) (UniProt P08684); experiment: qHTS Assay for Activators of Cytochrome P450 3A4 (AID 885); details: recombinant CYP3A4, Luciferin-PPXE luminescence, 60 min; series mostly up to 57.1 µM; also: nearly all actives have a fitted effect of over 65% in size
Outline: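 Signal was normalized against complete inhibition by 57 uM ketoconazole. The reaction used 20nM CYP3A4 with 25uM Luciferin-PPXE, 10-min compound preincubation and a 60-min NADPH-supported step at RT.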

[13] = target: Cytochrome P450 2C19 (Homo sapiens) (UniProt P33261); experiment: qHTS Assay for Inhibitors and Substrates of Cytochrome P450 2C19 (AID 899); details: recombinant CYP2C19, luciferin-H EGE luminescence; series mostly up to 57.1 µM; also: potency is read from the fitted curve at half-maximal effect; nearly all actives have a fitted effect of over 60% in size
Outline: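 Human CYP2C19 (5nM) with Luciferin-H EGE at 10uM (its KM) in 50mM KPO4 was preincubated with compound for 10 min at 37C. NADPH regeneration started a 60 min 37C reaction. Luciferin was read by luminescence, normalized to 57uM ketoconazole.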

[14] = Confirmation and Secondary Assay for Modulators of Hemoglobin Beta Chain Splicing at IVS2 654 locus (AID 910); details: HeLa EGFP-654 splicing reporter, GFP fluorescence, 48 h; series mostly up to 38.3 µM;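 also: per-well total GFP intensity by laser scanning cytometry after 2-day treatment; % of control where 0% means no effect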
Outline: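 HeLa cells stably carrying EGFP interrupted by mutant beta-globin IVS2-654 intron (CMV-driven) were treated with compound for 2 days at 37C; corrected splicing was scored as total peak GFP intensity per well (488 nm excitation, 500-520 nm emission).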

[15] = Confirmation and Secondary Assay for Modulators of Hemoglobin Beta Chain Splicing at IVS2 705 locus (AID 930); details: HeLa EGFP-705 splicing reporter, GFP fluorescence, 48 h; series mostly up to 38.3 µM;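 also: HeLa cells stably expressing the EGFP-705 splicing reporter; GFP fluorescence per well restored by corrected splicing of the IVS2-705 intron in EGFP; % of control where 0% means no effect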
Outline: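 Fluorescence gain (488 nm laser, 500-520 nm PMT) reflects restored correct splicing of a mutant IVS2-705 intron inside EGFP in stably transfected HeLa cells after 2-day compound treatment.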

[16] = qHTS Assay for Lipid Storage Modulators (AID 1519; calls by dose curve); details: Drosophila S3 cells, BODIPY lipid droplet/cell ratio, laser cytometry, cells loaded with oleic acid; for activity change, negative = inhibition: at 57.5 µM (top of the series)
Outline: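 Cells seeded at 5,000 per well were treated with compounds over a concentration series and loaded with oleic acid (400 uM, as added). Lipid droplet fluorescence (488 nm excitation, 500-530 nm channel) was read by laser-scanning cytometry and normalized to 20 uM Triacsin C.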

[17] = target: Ubiquitin carboxyl-terminal hydrolase 1 (Homo sapiens) (UniProt O94782); experiment: Inhibitors of USP1/UAF1: Pilot qHTS (AID 504865); details: purified USP1/UAF1, Ub-rhodamine cleavage fluorescence; series mostly up to 54.9 µM;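 also: rhodamine fluorescence freed from ubiquitin-rhodamine substrate followed over time; top concentration of the series differs between compounds; % is scaled to controls: 0 for no effect and ±100 for the full control effect; nearly all actives have a fitted effect of over 35% in size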
Ubiquitin carboxyl-terminal hydrolase 1 (Homo sapiens), sequence (O94782 whole entry, looked up): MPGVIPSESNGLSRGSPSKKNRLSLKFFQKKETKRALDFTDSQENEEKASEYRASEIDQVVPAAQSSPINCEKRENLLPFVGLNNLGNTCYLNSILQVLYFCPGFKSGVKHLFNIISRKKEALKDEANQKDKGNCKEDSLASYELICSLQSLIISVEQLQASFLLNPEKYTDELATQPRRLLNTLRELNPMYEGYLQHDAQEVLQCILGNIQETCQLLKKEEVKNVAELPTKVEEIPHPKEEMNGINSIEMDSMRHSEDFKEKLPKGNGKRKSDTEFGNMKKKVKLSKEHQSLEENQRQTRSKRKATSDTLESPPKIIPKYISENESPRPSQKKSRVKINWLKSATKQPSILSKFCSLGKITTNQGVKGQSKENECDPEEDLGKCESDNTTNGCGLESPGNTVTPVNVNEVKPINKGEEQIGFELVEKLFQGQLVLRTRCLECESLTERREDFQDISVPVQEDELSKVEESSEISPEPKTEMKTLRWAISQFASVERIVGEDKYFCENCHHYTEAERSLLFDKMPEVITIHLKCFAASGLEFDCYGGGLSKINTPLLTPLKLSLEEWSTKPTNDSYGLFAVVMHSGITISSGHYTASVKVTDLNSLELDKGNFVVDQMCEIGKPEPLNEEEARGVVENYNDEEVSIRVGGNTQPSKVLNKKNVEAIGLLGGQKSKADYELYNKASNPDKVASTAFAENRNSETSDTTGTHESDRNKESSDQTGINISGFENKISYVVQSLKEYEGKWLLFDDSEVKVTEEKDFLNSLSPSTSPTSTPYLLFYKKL
Outline: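 USP1/UAF1 complex at 1 nM preincubated 15 min at room temperature with compound, then Ub-Rho substrate added at 150 nM final. Fluorescence (480/540 nm) read kinetically in 50 mM HEPES pH 7.8, 0.5 mM EDTA, 1 mM TCEP, 0.1 mg/ml BSA, 0.01% Tween-20.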

[18] = Primary qHTS for small molecule stabilizers of the endoplasmic reticulum resident proteome: Secreted ER Calcium Modulated Protein (SERCaMP) assay (AID 1508630); details: SH-SY5Y GLuc-SERCaMP (Gaussia luciferase released on ER calcium loss) secretion, thapsigargin, luminescence; series mostly up to 38.4 µM; also: % is scaled to controls: 0 for no effect and ±100 for the full control effect
Outline: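 GLuc-SERCaMP-expressing SH-SY5Y cells, pretreated 16 h with compound, are challenged with thapsigargin to empty ER calcium stores; after 4 h, coelenterazine is added directly to the medium and luminescence is imaged.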

[19] = qHTS Assay for Identification of Small Molecule Agonists for Hypoxia Response Element Signaling Pathway (AID 914; active = well fitted activation curve with a large enough effect in the signal ratio, with a control signal flat, not every such curve was filed as active; the % refers to the signal ratio; also: potency is read from the fitted curve at half-maximal effect; as to activation: % of control where 0% means no effect); details: ME-180 (cervical carcinoma) HRE-bla reporter, beta-lactamase ratio, CoCl2, 17 h; activation: stronger effect = higher value
Outline: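 A beta-lactamase reporter under hypoxia response element control in ME-180 cells served as the system. Compound titrations plus EC50 CoCl2 ran 17 h at 37 degrees Celsius; AC50 values were fitted from %Activity.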

[20] = target: Dual specificity protein kinase CLK4 (Homo sapiens) (UniProt Q9HAZ1); experiment: qHTS Assay for Inhibitors of CDC-like Kinase 4 (ADP-FP Assay) (AID 1795); details: Transcreener ADP fluorescence polarization; series mostly up to 50 µM;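 also: recombinant human CLK4 phosphorylating RS repeat peptide at 1 µM ATP; % is scaled to controls: 0 for no effect and ±100 for the full control effect; nearly all actives have a fitted effect of over 60% in size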
Dual specificity protein kinase CLK4 (Homo sapiens), sequence (Q9HAZ1 whole entry, looked up): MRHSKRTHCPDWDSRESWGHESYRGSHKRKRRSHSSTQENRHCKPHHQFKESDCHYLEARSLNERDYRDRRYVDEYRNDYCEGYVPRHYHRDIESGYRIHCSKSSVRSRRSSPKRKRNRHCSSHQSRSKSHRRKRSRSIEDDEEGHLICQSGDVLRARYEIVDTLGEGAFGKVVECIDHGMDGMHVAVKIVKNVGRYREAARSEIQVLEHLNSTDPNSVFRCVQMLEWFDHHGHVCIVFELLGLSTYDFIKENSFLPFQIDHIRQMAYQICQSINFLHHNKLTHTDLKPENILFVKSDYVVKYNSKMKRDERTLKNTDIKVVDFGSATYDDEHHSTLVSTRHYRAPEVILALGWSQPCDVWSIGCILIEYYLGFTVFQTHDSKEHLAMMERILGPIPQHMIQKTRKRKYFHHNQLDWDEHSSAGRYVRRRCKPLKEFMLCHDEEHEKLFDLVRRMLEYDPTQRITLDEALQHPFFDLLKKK
Outline: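 Recombinant Clk4 (6.25 nM) phosphorylated 100 uM RS repeat peptide with 1 uM ATP in 25 mM Tris pH 7.5, 10 mM MgCl2, 0.5 mM EGTA, 2.5 mM DTT, 0.01% Triton X-100 for 1 h. ADP was detected by Transcreener ADP2 competitive fluorescence polarization after 30 min at room temperature.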

[21] = measured here: cell count channel max response
[22] = measured here: lipid channel max response

Cc1noc(C)c1-c1nccc(-n2ccnc2)n1
active: Potency [3] 0.2 µM | Potency [11] 1.26 µM | Potency [13] 3.98 µM
inactive: Potency [1] > 11.4 µM | activity change, negative = inhibition [2] 3.6% | activity change, negative = inhibition [4] -0.351% | activity, negative = inhibition [5] 16.2% | Potency [6] > 46 µM | Potency [7] > 46 µM | outcome [8] | Potency [9] | activity change, negative = inhibition [10] 16.1% [at 2.29 µM] | Potency [12] | outcome [14] | outcome [15] | activity change, negative = inhibition [16] 7.83% | Potency [17] | Potency [18]
12.5%: max response [16, 21]
20.6%: max response [16, 22]

COCCNc1nc(-c2ccccc2CN(C)C)nc2ccccc12
6.21%: max response [16, 22]
active: Potency [3] 10 µM
2.38%: max response [16, 21]
inactive: Potency [1] > 11.4 µM | activity change, negative = inhibition [2] 4.08% | activity change, negative = inhibition [4] -0.773% | activity, negative = inhibition [5] 10% | Potency [6] > 46 µM | Potency [7] > 46 µM | outcome [8] | Potency [9] | Potency [12] | outcome [14] | activation [19] 2.67% | outcome [15] | activity change, negative = inhibition [16] 3.16% | Potency [17] | Potency [18]

COCCNc1ccnc(-c2ccccc2C(F)(F)F)n1
25.6%: max response [16, 21]
inactive: Potency [1] > 11.4 µM | activity change, negative = inhibition [4] 9.65% | activity, negative = inhibition [5] 8.97% | Potency [6] > 46 µM | Potency [7] > 46 µM | outcome [8] | Potency [9] | activity change, negative = inhibition [10] 34.3% [at 2.29 µM] | activity change, negative = inhibition [16] 3.61% | Potency [20] | Potency [17] | Potency [18]
29.2%: max response [16, 22]

O=c1c(-c2cc(F)cc(F)c2)nc2cnc(N3CCNCC3)nc2n1C1CC1
active: Potency [3] 3.16 µM | Potency [10] 0.158 µM | Potency [19] 2.51 µM
inactive: Potency [1] > 11.4 µM | Potency [6] > 9.22 µM | Potency [7] > 46 µM | outcome [8] | Potency [9] | Potency [12] | activity change, negative = inhibition [16] 2.24% | Potency [20] | Potency [17] | Potency [18]
4.49%: max response [16, 21]
4.55%: max response [16, 22]

COc1ccccc1CNc1ncncc1-c1cccc(C#N)c1
8.29%: max response [16, 22]
-8.3%: max response [16, 21]
inactive: Potency [1] > 11.4 µM | activity change, negative = inhibition [2] -6.51% | activity change, negative = inhibition [4] -5.86% | activity, negative = inhibition [5] -0.225% | Potency [6] > 46 µM | Potency [7] > 46 µM | outcome [8] | Potency [9] | Potency [12] | outcome [14] | activation [19] -9.43% | outcome [15] | activity change, negative = inhibition [16] 6.39% | Potency [17] | Potency [18]
active: Potency [3] 10 µM | Potency [13] 3.16 µM
